How the values were obtained:
Assay in all cases: DAPPL (digital affinity profiling via proximity ligation, sequencing); 10 mM Tris-HCl pH 7.5, 50 mM NaCl, 1 mM DTT, 4% glycerol, room temperature, 30 min; GST-TFs on glutathione beads, 16-mer random dsDNA library, 0.1% formaldehyde crosslink after washing; high values mean tight binding
Settings in all cases: protein: recombinant; tags: N-terminal GST; dsDNA, one strand shown
FLI1 = molecular target: T1, FLI1 (Homo sapiens, UniProt Q01543 1-452)
T1 sequence: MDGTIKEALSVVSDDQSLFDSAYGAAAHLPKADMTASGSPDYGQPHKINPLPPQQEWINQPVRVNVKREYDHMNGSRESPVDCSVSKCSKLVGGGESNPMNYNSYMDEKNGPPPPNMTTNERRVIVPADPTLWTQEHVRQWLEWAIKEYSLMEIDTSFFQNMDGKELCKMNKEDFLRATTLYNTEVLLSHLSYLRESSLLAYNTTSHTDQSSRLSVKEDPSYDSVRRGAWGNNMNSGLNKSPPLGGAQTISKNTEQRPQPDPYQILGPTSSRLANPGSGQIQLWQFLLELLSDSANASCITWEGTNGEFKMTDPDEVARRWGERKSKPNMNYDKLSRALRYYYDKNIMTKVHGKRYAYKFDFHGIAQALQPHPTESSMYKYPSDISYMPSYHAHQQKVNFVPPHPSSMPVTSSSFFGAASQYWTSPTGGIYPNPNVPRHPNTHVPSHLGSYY
In short: (§1)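 Beads coated with glutathione captured GST-fused human transcription factors that had been expressed in yeast, and the factors were then given DNA barcodes and pooled with a tag-only sample. The pools were incubated with 200 nmole of a random double-stranded 16-mer DNA library in Tris/NaCl/DTT/glycerol buffer for 30 min at room temperature, washed, crosslinked with 0.1% formaldehyde and proximity-ligated with BsaI/T4 ligase at 37 °C for 1 h. PCR amplification and Illumina NextSeq500 sequencing came last. Binding signal is each hexamer's read frequency for a factor divided by its frequency for the tag-only sample.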

ELK1 = molecular target: T2, ELK1 (Homo sapiens, UniProt P19419 1-428)
T2 sequence: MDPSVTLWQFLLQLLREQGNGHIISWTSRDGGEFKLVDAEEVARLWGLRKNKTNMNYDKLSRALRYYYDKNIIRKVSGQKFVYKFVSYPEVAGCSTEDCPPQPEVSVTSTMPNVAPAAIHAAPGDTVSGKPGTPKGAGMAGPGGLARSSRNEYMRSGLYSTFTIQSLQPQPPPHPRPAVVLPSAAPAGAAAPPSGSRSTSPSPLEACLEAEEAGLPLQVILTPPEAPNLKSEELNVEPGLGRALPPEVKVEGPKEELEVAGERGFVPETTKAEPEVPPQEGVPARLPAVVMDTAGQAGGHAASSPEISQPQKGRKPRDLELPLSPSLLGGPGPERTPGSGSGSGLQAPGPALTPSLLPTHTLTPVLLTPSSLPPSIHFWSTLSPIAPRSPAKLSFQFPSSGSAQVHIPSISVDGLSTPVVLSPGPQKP
In short: as §1

GABPA = molecular target: T3, GABPA (Homo sapiens, UniProt Q06546 1-454)
T3 sequence: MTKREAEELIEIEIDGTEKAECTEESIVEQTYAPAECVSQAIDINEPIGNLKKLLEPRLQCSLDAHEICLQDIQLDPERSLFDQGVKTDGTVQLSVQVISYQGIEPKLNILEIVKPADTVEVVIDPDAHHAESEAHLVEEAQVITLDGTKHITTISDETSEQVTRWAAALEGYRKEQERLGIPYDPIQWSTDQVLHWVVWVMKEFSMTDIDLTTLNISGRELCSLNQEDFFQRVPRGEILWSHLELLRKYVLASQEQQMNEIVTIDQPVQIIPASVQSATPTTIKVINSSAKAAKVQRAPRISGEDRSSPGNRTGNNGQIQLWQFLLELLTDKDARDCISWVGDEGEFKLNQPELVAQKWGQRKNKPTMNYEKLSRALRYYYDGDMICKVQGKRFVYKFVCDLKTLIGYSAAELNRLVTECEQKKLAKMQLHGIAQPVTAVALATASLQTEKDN
In short: as §1

ERG = molecular target: T4, ERG (Homo sapiens, UniProt P11308 1-479)
T4 sequence: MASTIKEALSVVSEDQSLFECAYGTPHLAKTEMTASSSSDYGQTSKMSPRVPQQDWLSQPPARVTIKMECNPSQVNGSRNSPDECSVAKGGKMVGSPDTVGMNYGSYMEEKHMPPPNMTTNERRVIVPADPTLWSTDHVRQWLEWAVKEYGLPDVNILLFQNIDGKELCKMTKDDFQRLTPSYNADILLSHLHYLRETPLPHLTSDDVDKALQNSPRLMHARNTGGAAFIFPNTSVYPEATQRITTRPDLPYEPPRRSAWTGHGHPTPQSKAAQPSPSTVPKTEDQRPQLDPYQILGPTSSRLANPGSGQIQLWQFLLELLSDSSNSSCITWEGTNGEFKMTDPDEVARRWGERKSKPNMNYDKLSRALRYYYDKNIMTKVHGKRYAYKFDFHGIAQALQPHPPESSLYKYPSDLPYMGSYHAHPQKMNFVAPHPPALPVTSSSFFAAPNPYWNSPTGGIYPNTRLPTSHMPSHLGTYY
In short: as §1

ELF1 = ELF1 (Homo sapiens, UniProt P32519 1-619)
Sequence of ELF1 (P32519 whole entry): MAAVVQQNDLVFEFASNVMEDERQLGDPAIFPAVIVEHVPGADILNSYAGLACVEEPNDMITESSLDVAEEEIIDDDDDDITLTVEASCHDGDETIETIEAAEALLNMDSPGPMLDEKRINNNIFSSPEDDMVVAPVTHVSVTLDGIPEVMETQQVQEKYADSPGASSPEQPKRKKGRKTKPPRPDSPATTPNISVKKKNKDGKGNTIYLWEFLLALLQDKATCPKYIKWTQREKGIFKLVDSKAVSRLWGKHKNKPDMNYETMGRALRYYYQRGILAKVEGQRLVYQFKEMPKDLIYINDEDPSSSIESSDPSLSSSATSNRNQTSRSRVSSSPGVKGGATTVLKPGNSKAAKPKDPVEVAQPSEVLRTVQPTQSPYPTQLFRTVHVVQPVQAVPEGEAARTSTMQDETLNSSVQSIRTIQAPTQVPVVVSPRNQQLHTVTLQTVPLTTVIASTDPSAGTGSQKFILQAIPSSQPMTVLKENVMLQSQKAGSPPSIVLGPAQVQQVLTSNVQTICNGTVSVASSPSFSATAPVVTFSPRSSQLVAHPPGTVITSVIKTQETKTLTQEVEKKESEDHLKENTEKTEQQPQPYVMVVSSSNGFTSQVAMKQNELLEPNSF
In short: as §1

EHF = molecular target: T5, EHF (Homo sapiens, UniProt Q9NZC4 1-300)
T5 sequence: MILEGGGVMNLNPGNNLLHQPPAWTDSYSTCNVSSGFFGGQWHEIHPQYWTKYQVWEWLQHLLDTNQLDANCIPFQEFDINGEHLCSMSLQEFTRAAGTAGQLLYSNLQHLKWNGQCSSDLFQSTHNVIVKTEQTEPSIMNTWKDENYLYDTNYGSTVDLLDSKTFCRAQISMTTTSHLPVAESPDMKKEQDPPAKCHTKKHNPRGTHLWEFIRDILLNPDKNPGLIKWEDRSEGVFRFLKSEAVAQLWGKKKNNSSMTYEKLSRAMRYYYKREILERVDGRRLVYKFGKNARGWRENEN
In short: as §1

SPI1 = SPI1 (Homo sapiens, UniProt P17947 1-270)
In short: as §1

SPIB = SPIB (Homo sapiens, UniProt Q01892 1-262)
Sequence of SPIB (Q01892 whole entry): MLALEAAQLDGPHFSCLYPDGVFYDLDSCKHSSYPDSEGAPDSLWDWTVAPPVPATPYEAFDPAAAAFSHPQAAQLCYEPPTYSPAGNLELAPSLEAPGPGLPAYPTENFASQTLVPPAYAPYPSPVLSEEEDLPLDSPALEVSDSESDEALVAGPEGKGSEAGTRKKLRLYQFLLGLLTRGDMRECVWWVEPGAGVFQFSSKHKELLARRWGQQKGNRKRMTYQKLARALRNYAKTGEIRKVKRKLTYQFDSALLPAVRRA
In short: as §1

ELK3 = molecular target: T6, ELK3 (Homo sapiens, UniProt P41970 1-407)
T6 sequence: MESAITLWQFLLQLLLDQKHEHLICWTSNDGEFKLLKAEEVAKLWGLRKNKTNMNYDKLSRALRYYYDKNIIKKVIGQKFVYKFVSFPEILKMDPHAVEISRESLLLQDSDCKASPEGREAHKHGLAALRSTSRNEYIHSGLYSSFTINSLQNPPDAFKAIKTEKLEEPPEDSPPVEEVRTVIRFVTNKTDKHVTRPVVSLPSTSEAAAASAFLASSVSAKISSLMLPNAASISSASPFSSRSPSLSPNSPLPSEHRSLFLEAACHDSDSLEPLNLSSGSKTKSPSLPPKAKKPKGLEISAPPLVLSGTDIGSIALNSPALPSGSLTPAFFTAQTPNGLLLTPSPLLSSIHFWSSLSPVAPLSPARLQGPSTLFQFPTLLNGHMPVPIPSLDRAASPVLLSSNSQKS
In short: as §1

Sequence	binding signal (FLI1)	binding signal (ELK1)	binding signal (GABPA)	binding signal (ERG)	binding signal (ELF1)	binding signal (EHF)	binding signal (SPI1)	binding signal (SPIB)	binding signal (ELK3)
ACTCTA	1.42 fold enrichment (6-mer frequency, TF over GST control)	1.46 fold enrichment (6-mer frequency, TF over GST control)	1.52 fold enrichment (6-mer frequency, TF over GST control)	1.39 fold enrichment (6-mer frequency, TF over GST control)	1.52 fold enrichment (6-mer frequency, TF over GST control)	1.56 fold enrichment (6-mer frequency, TF over GST control)	1.5 fold enrichment (6-mer frequency, TF over GST control)	1.45 fold enrichment (6-mer frequency, TF over GST control)	1.38 fold enrichment (6-mer frequency, TF over GST control)
TGCCGC	1.33 fold enrichment (6-mer frequency, TF over GST control)	1.3 fold enrichment (6-mer frequency, TF over GST control)	1.33 fold enrichment (6-mer frequency, TF over GST control)	1.24 fold enrichment (6-mer frequency, TF over GST control)	1.28 fold enrichment (6-mer frequency, TF over GST control)	1.28 fold enrichment (6-mer frequency, TF over GST control)	1.37 fold enrichment (6-mer frequency, TF over GST control)	1.36 fold enrichment (6-mer frequency, TF over GST control)	1.26 fold enrichment (6-mer frequency, TF over GST control)
AGAAAT	1.05 fold enrichment (6-mer frequency, TF over GST control)	1.13 fold enrichment (6-mer frequency, TF over GST control)	1.17 fold enrichment (6-mer frequency, TF over GST control)	1.1 fold enrichment (6-mer frequency, TF over GST control)	1.15 fold enrichment (6-mer frequency, TF over GST control)	1.16 fold enrichment (6-mer frequency, TF over GST control)	1.16 fold enrichment (6-mer frequency, TF over GST control)	1.11 fold enrichment (6-mer frequency, TF over GST control)	1.2 fold enrichment (6-mer frequency, TF over GST control)
TTAGGT	1.11 fold enrichment (6-mer frequency, TF over GST control)	1.12 fold enrichment (6-mer frequency, TF over GST control)	1.2 fold enrichment (6-mer frequency, TF over GST control)	1.08 fold enrichment (6-mer frequency, TF over GST control)	1.03 fold enrichment (6-mer frequency, TF over GST control)	1.1 fold enrichment (6-mer frequency, TF over GST control)	1.02 fold enrichment (6-mer frequency, TF over GST control)	1.12 fold enrichment (6-mer frequency, TF over GST control)	1.17 fold enrichment (6-mer frequency, TF over GST control)
ATACGC	1.09 fold enrichment (6-mer frequency, TF over GST control)	1.14 fold enrichment (6-mer frequency, TF over GST control)	1.2 fold enrichment (6-mer frequency, TF over GST control)	1.13 fold enrichment (6-mer frequency, TF over GST control)	1.17 fold enrichment (6-mer frequency, TF over GST control)	1.11 fold enrichment (6-mer frequency, TF over GST control)	1.08 fold enrichment (6-mer frequency, TF over GST control)	1.19 fold enrichment (6-mer frequency, TF over GST control)	1.18 fold enrichment (6-mer frequency, TF over GST control)
CGTCTC	1.41 fold enrichment (6-mer frequency, TF over GST control)	1.36 fold enrichment (6-mer frequency, TF over GST control)	1.49 fold enrichment (6-mer frequency, TF over GST control)	1.31 fold enrichment (6-mer frequency, TF over GST control)	1.53 fold enrichment (6-mer frequency, TF over GST control)	1.41 fold enrichment (6-mer frequency, TF over GST control)	1.36 fold enrichment (6-mer frequency, TF over GST control)	1.61 fold enrichment (6-mer frequency, TF over GST control)	1.63 fold enrichment (6-mer frequency, TF over GST control)
GTTTAT	1.09 fold enrichment (6-mer frequency, TF over GST control)	1.02 fold enrichment (6-mer frequency, TF over GST control)	1.08 fold enrichment (6-mer frequency, TF over GST control)	1.05 fold enrichment (6-mer frequency, TF over GST control)	1.06 fold enrichment (6-mer frequency, TF over GST control)	1.06 fold enrichment (6-mer frequency, TF over GST control)	1.07 fold enrichment (6-mer frequency, TF over GST control)	1.1 fold enrichment (6-mer frequency, TF over GST control)	1.12 fold enrichment (6-mer frequency, TF over GST control)
ACGGCT	1.02 fold enrichment (6-mer frequency, TF over GST control)	1.16 fold enrichment (6-mer frequency, TF over GST control)	1.13 fold enrichment (6-mer frequency, TF over GST control)	1.12 fold enrichment (6-mer frequency, TF over GST control)	1.08 fold enrichment (6-mer frequency, TF over GST control)	1 fold enrichment (6-mer frequency, TF over GST control)	1.18 fold enrichment (6-mer frequency, TF over GST control)	1.14 fold enrichment (6-mer frequency, TF over GST control)	1.05 fold enrichment (6-mer frequency, TF over GST control)
